Screening data as filed in PubChem.
Sampled rows, rich in hits. Any-hit rate of the full collection: about 3.5%.
Platelet DG rel = modulates dense granule release in human platelets; human platelet-rich plasma, SFLLRN dense granule ATP release, luminescence; inhibition, %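 (compounds screened at 7.5 µM in platelet-rich plasma)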; 300,000 tested, 0.22% active;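 active = mean replicate score, as percent of positive control, at or above 50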
PPC-1+TRAIL kill = compounds killing PPC-1 cancer cells with TRAIL present (potentiator screen, no TRAIL-free arm) | cell killing (% activity), % at 4 µM or 5 µM | 220,000 tested, 0.41% active | PPC-1 cells + TRAIL, ATPLite viability luminescence;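 active = cell killing above 50% in the first pass at 4 µM, then a duplicate retest at 5 µM averaging 50% or more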
TRAIL sens C8 = caspase-8 TRAIL sensitization | inhibition (viability loss, TRAIL sensitization), % at 10 µM | NB7+C8 cells + TRAIL, ATPlite viability luminescence | 360,000 tested, 1% active | AID 624354;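 active = compounds causing at least 50% loss of cell viability in the single-dose screen, relative to plate controls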
TROY NFkB inh = inhibitors of TROY-dependent NF-kB signaling. Q293 LMP1-TROYcd NF-kB luciferase reporter, 4 h. inhibition, % at 10 µM. 360,000 tested, 0.98% active. AID 1347056;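 active = compounds whose plate-normalised and pattern-corrected inhibition of the luciferase reporter signal at the single screening dose is 50% or more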
HSP90 inh = HSP90 refolding inhibition in rabbit reticulocyte lysate; luciferase refolding luminescence, 3 h; inhibition, % at 5.6 µM; 290,000 tested, 0.91% active; AID 1789;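 active = inhibition above the screen-wide mean plus 3 SD, computed separately per campaign, cut at about 16% in these data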;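 note: inhibitors lower the luminescence because luciferase stays unfolded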
TWEAK-Fn14 inh = inhibitors of TWEAK-Fn14 interaction signaling | AID 1159606 | inhibition, % at 10 µM | TWEAK-stimulated Fn14 reporter cells, luciferase luminescence, 8 h | 360,000 tested, 2% active; in the data active = inhibition above about 50%
Large screens that a line does not name were inactive; ! = repeats disagree.

CC(=O)Nc1ccc(-c2csc(N/N=C\c3ccncc3)n2)cc1	none
N/C(=N\OC(=O)c1ccc(Br)cc1)c1ccccc1	TRAIL sens C8 84
O=Cc1ccc(Sc2nnc(-c3ccccc3)o2)c([N+](=O)[O-])c1	none
O=C(/C=C/c1ccco1)Nc1ccccc1C(=O)O	TRAIL sens C8 48.0
CCn1c2c(c3cc(Cl)ccc31)CCCC2=O	HSP90 inh 64.4
COC(=O)c1ccc(COc2ccc(/C=C(\C#N)c3nc4ccccc4[nH]3)cc2OC)o1	TWEAK-Fn14 inh 60
CCOc1ccc(Br)cc1CNc1ccc2c(c1)OCCO2	TROY NFkB inh 87, TWEAK-Fn14 inh 83
CC(CCc1ccccc1)NC(=O)CNC(=O)c1cccs1 (centres undefined)	TWEAK-Fn14 inh 61 (no result: PPC-1+TRAIL kill)
CCn1c(C)cs/c1=N\S(=O)(=O)c1ccccc1	none (no result: PPC-1+TRAIL kill, HSP90 inh)
CCOC(=O)C1=CCN(S(=O)(=O)c2ccccc2C)C1c1ccc(Cl)cc1 (centres undefined)	TRAIL sens C8 59 (no result: Platelet DG rel, PPC-1+TRAIL kill, HSP90 inh)
COc1ccc(-c2noc(-c3ccc4c(c3)OCO4)n2)cc1	TRAIL sens C8 45
CCCc1ccc(OCc2ccc(C(=O)NN)o2)c(OC)c1	none (no result: PPC-1+TRAIL kill)
O=C(CCCN1C(=O)c2cccc3cccc(c23)C1=O)Nc1nccs1	none
O=C(CN1C(=O)/C(=C2\SC(=S)N(C3CCS(=O)(=O)C3)C2=O)c2ccccc21)Nc1ccc(F)cc1 (centres undefined)	TWEAK-Fn14 inh 78
Cc1ccc(S(=O)(=O)N2CCN(c3cc4c(cc3[N+](=O)[O-])n(C)c(=O)n4C)CC2)cc1	TROY NFkB inh 51
CCN1/C(=C/c2ccc3cccc(C)c3[n+]2CC)Sc2ccccc21	TRAIL sens C8 61
O=C(NNC(=S)NC(=O)c1ccc(F)cc1)c1cccnc1	none (no result: PPC-1+TRAIL kill)
O=C(Nc1ccc(F)cc1F)c1cc2nc3c(c(C(F)(F)F)n2n1)CCCC3	TROY NFkB inh 67.7, TWEAK-Fn14 inh 73.1
COc1ccccc1C(=O)Nc1nc(-c2ccc3c(c2)OCCO3)cs1	TROY NFkB inh 51
Nc1ncnc2c1ncn2C1OC(CO)C(O)C1O (centres undefined)	Platelet DG rel 96
COc1ccc2nc(-c3ccccc3)[nH]c2c1	TRAIL sens C8 51
CCOc1ccc(-c2cn3ccccc3n2)cc1[N+](=O)[O-]	TRAIL sens C8 52
COc1cc(F)ccc1-c1cc(C(=O)NCc2ccc(F)cc2)[nH]n1	none (no result: Platelet DG rel, PPC-1+TRAIL kill, HSP90 inh)
CCCC[n+]1ccn(C2=C([O-])c3ccccc3C(=O)/C2=N\S(=O)(=O)c2ccc(Br)cc2)c1	TRAIL sens C8 55.9
Cc1ccc(C)c(NC(=O)C(=O)NCC2CCCN2S(=O)(=O)c2cccs2)c1 (centres undefined)	none (no result: PPC-1+TRAIL kill, HSP90 inh)
CN(C)C(=O)COc1ccc2ccc(=O)oc2c1	none
CCCCCCCCCCOC(=O)Cn1c(COc2ccccc2C)[n+](C)c2ccccc21	TROY NFkB inh 52.4, TWEAK-Fn14 inh 91.7 (no result: PPC-1+TRAIL kill)
CCc1cc(C(=O)c2ccc(Br)cc2)c(NC(=O)CN(CC)CC)s1	none (no result: PPC-1+TRAIL kill)
CC(=O)Nc1sc2c(c1-c1nc3ccccc3s1)CN(C(C)C)CC2	TRAIL sens C8 54 (no result: Platelet DG rel, PPC-1+TRAIL kill, HSP90 inh)
COC(=O)c1c(NC(=O)C2CC=CCC2C(=O)O)sc2c1CCCCC2 (centres undefined)	TWEAK-Fn14 inh 96 (no result: PPC-1+TRAIL kill)
N#CC(C#N)=C1C=CC=CN1/C(=C\c1ccco1)C(=O)c1ccc(Cl)cc1	TROY NFkB inh 86, TWEAK-Fn14 inh 97 (no result: Platelet DG rel)
COCC(C)n1c(C)cc(C(=O)COC(=O)c2nn(C)c(=O)c3ccccc23)c1C (centres undefined)	none (no result: Platelet DG rel, PPC-1+TRAIL kill, HSP90 inh)
Cc1cc(CC(C)C)n(-c2nc3ccccc3c(=O)n2OCC(N)=O)n1	TROY NFkB inh 53
C=C1C(=O)c2sccc2C(c2ccc(OC)c(OC)c2)C1COC(C)=O (centres undefined)	TRAIL sens C8 93, TROY NFkB inh 69, TWEAK-Fn14 inh 100 (no result: Platelet DG rel, PPC-1+TRAIL kill, HSP90 inh)
Oc1cccc(/C=N/Nc2cccc3cccnc23)c1	TRAIL sens C8 54
CNC(=O)OC1CC2CC1[C@H]1CCCCN1C2=O (some centres undefined)	none (no result: Platelet DG rel, PPC-1+TRAIL kill, HSP90 inh)
CCOc1ccccc1NC(=O)COC(=O)c1cccc(-c2ccc(OC(C)=O)cc2)c1	TROY NFkB inh 62, TWEAK-Fn14 inh 64
CC(O)(c1cccnc1)c1nc(-c2ccc3ccccc3c2)cs1 (centres undefined)	none (no result: Platelet DG rel, PPC-1+TRAIL kill, HSP90 inh)
OC(c1cc(-c2cccc(Cl)c2)nc2ccccc12)C1CCCCN1 (centres undefined)	TRAIL sens C8 67.0 (no result: Platelet DG rel, PPC-1+TRAIL kill, HSP90 inh)
CN(CCCn1cnc2c(OCc3ccccc3)ncnc21)Cc1ccco1	none (no result: Platelet DG rel, PPC-1+TRAIL kill, HSP90 inh)
O=C(Nc1ccc(C(=O)O)cc1)/C(=C\C=C\c1ccccc1)NC(=O)c1ccccc1Cl	TRAIL sens C8 54 (no result: PPC-1+TRAIL kill)
O=C(CSc1ncccc1-c1nc2ccccc2[nH]1)NC1CC1	TROY NFkB inh 55, TWEAK-Fn14 inh 53
Clc1ccc2nc(-c3ccc(Br)s3)cn2c1	TRAIL sens C8 58.8
Cn1c(=O)c(C(=O)CCl)c(N)n(Cc2ccccc2)c1=O	none
CC(=O)c1ccc(OCc2cc(C(=O)NC(C)CCn3cccn3)no2)cc1 (centres undefined)	none (no result: PPC-1+TRAIL kill)
CN(C(=O)COc1ncnc2ccc(Br)cc12)C1CCCCC1	none (no result: Platelet DG rel, PPC-1+TRAIL kill, HSP90 inh)
CCC(C)NC(=O)C1CCN(S(=O)(=O)c2cc([N+](=O)[O-])ccc2Cl)CC1 (centres undefined)	none
N/C(=N\OC(=O)COc1ccc2ccccc2c1Br)c1ccncc1	none (no result: TRAIL sens C8, TROY NFkB inh, TWEAK-Fn14 inh)
N#CC1C=Cc2ccccc2N1C(=O)c1ccccc1 (centres undefined)	none
CC(=O)c1ccc(NC(=O)c2ccc(C)c(S(=O)(=O)N3CCOCC3)c2)cc1	none (no result: PPC-1+TRAIL kill)
CC(=O)c1c(C)oc2ccc(N(C(C)=O)S(=O)(=O)c3ccc(Cl)c([N+](=O)[O-])c3)cc12	TROY NFkB inh 87.9
CS(=O)(=O)c1ccc(Oc2ccc(-c3nnco3)cc2)c([N+](=O)[O-])c1	none (no result: PPC-1+TRAIL kill)
CCCOP(=O)(OCCC)C(NC(=O)C(C)(C)C)c1ccccc1 (centres undefined)	none
CCOC(=O)c1cnc(-n2nc(C)cc2C)nc1Nc1ccc(O)cc1	TROY NFkB inh 51
CCOc1ccccc1NC(=S)N1CCCc2ccccc21	TROY NFkB inh 53.6, TWEAK-Fn14 inh 52.6
O=C(N/N=C/c1ccccn1)c1sc2ccccc2c1Cl	TWEAK-Fn14 inh 85.6
C=CC[C@]12CC=CC(=O)[C@@]1(O)O[C@H](c1ccc(OC)c(OC)c1)[C@H]2C	TWEAK-Fn14 inh 65.5 (no result: PPC-1+TRAIL kill, HSP90 inh)
Nc1ncnc(Sc2ncccn2)c1[N+](=O)[O-]	TWEAK-Fn14 inh 71.2
Cc1onc(-c2ccccc2Cl)c1C(=O)NCc1cccnc1	none
CCOC(=O)N1CC(C)N(CC(O)CN2CCOCC2)CC1C (centres undefined)	none (no result: Platelet DG rel, PPC-1+TRAIL kill, HSP90 inh)
O=C(NCc1ccco1)c1ccc2nc([C@@H]3O[C@H](CO)[C@H](O)[C@H](O)[C@H]3O)[nH]c2c1	none (no result: Platelet DG rel, PPC-1+TRAIL kill, HSP90 inh)
COc1ccc2cc(-c3cc(C(=O)OCC(=O)Nc4c(C)n(C)n(-c5ccccc5)c4=O)c4ccccc4n3)ccc2c1	PPC-1+TRAIL kill 92, TRAIL sens C8 97, TWEAK-Fn14 inh 60
CC(C)(C)n1nnnc1C(c1ccc(Cl)cc1)N1CCCc2ccccc21 (centres undefined)	none
CCc1ccc(C2C(C#N)=C(N)N(N(C)C)C3=C2C(=O)CCC3)cc1 (centres undefined)	none (no result: PPC-1+TRAIL kill)
